# High-throughput results (PubChem)
# This is one part of a sample in which hits are shown more often than they occur.
# IL-1B inflam inh: blocks inflammasome-driven IL-1 beta release. THP-1 LPS/ATP IL-1B secretion, AlphaLISA, 16 h; active compounds read low. hit rate 4.7% among 360,000. activity change, % at 57.5 µM; in the data active means activity change below about -50%; inconclusive means mostly about -30% to -49%
#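 THP-1 cells pretreated 1 hr with compounds (up to 57.5 uM final), then stimulated with LPS (250 ng/mL final) plus ATP (1.25 mM final); secreted IL-1B measured by AlphaLISA after 16 hr, decreased signal indicating inhibition.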
# HT1080-NT tox: kills 2HG-producing HT-1080-NT fibrosarcoma cells | HT-1080-NT fibrosarcoma viability, CellTiter-Glo ATP luminescence, 48 h | Potency, µM (top dose mostly 46.1 µM), for inactives: at the top dose activity, negative = less viability, hits mostly cytotoxic | hit rate 1.6% among 360,000 | AID 686970;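 further: NT is the 2HG producing partner of a matched IDH1 knockdown line; potency means the concentration at half of the fitted maximal effect; 0% = DMSO-treated cells and -100% = media-only wells without cells; nearly all actives have a fitted effect of over 55% in size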
#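 Compounds were tested in concentration-response format on HT-1080-NT cells for 48 hours at 37 degrees C. Cell viability came from CellTiter-Glo luminescence; curves were classified by r2, response magnitude and activity.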
# TDP1 cell CPT: growth inhibition of DT40 Tdp1-/-;hTDP1 cells with camptothecin (screen for TDP1 inhibitors); chicken DT40 Tdp1-/-;hTDP1 cells + 20 nM CPT, ATP luminescence, 48 h; Potency, µM (doses to about 46.2 µM), without a hit: at the highest dose activity change, negative = growth inhibition, hits mostly inhibitors; hit rate 12% among 420,000; further: potency means the concentration at half of the fitted maximal effect; nearly all actives have a fitted effect of over 55% in size
#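 Chicken DT40 Tdp1-/- cells stably complemented with human TDP1 were seeded at 400 cells/well in medium containing 20 nM camptothecin, exposed to pin-transferred compounds, and grown at 37 °C for at least 48 hr. Viability was read as ATP luminescence.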
# 12-LOX inh: inhibitors of human 12S-lipoxygenase ALOX12; purified 12hLO, xylenol orange hydroperoxide absorbance; Potency, µM (highest dose often 108 µM), for inactives: top-dose activity change, negative = inhibition, usual class: inhibitors; hit rate 1.1% among 580,000; further: potency means the concentration at half of the fitted maximal effect
# Target sequence (P18054 whole entry, looked up): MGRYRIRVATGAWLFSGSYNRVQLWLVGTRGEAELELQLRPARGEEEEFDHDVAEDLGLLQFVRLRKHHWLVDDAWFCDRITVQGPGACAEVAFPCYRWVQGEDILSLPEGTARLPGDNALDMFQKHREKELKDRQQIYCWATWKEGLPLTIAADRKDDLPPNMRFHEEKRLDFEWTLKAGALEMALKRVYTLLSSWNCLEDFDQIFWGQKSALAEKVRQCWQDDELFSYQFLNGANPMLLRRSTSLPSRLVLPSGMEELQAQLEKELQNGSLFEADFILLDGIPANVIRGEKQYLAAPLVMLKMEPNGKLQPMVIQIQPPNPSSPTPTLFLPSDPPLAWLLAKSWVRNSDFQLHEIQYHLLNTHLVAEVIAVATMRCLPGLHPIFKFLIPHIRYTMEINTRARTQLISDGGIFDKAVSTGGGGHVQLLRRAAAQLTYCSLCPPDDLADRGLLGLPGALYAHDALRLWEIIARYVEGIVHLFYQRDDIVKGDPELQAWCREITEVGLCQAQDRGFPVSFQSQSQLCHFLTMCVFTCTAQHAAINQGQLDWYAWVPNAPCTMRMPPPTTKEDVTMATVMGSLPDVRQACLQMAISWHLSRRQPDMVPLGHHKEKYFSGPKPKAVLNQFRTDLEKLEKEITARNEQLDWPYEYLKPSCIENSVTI
#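 Hydroperoxide product was detected by ferrous iron/xylenol orange as the 573 to 405 nm absorbance ratio. Arachidonic acid at 40 uM (final) was turned over for 30 min at room temperature by 150 nM human 12hLO, pH 7.0 Hepes buffer, after 15 min compound preincubation.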
# DT40 TDP1 no CPT: qHTS for Inhibitors of human tyrosyl-DNA phosphodiesterase 1 (TDP1): qHTS in cells in absence of CPT | hit rate 15% among 420,000 | DT40 Tdp1-/- hTDP1 cells, no CPT, ATP luminescence, 48 h | Potency, µM (top dose mostly 46.2 µM), inactives show at the highest dose activity change, negative = growth inhibition, most hits filed as inhibitors; further: potency means the concentration at half of the fitted maximal effect; nearly all actives have a fitted effect of over 55% in size
#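 DT40 Tdp1-/-;hTDP1 cells, no CPT (DMSO vehicle only), 400 cells/well; compounds pin-transferred; ≥48 hr, 37 °C; CellTiter-Glo 30 min RT dark, luminescence read.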
# HT1080 IDH1KD tx: kills HT-1080 cells with IDH1 knockdown. HT-1080 IDH1 knockdown viability, ATP luminescence, 48 h. hit rate 2% among 360,000. AID 686971. Potency, µM (top dose mostly 46.1 µM), without a hit: at the top dose activity, negative = toxicity, actives largely listed as cytotoxic;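 further: potency means the concentration at half of the fitted maximal effect; 0% = DMSO wells and -100% = cell-free medium wells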
#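 In this qHTS, HT-1080 cells depleted of IDH1 are exposed for 48 h at 37 °C to compound titrations. Toxicity is scored from CellTiter-Glo luminescence, with DMSO as full viability and medium alone as none.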
# * hit, by the source's call; i = inactive; u = inconclusive; x = not tested or not shown; [ ] = remark or other dose. Unless noted, the call rests on the fitted dose curve; in most records, active means well fitted curve in the direction sought with a large enough effect; inconclusive means small, poorly fitted or top-dose-only effect, or another doubt; inactive means no such curve, though single readings can be large; an effect the other way counts as inactive or inconclusive. Unless noted, on the % scale 0 is the no-effect control and ±100 the full control effect.
SMILES,IL-1B inflam inh,HT1080-NT tox,TDP1 cell CPT,12-LOX inh,DT40 TDP1 no CPT,HT1080 IDH1KD tx
CC1(C)N=c2ccc([N+](=O)[O-])c(N)c2=[N+]1[O-],78,u,15µM*,-36%,21µM*,-25%
O=C(CCC[C@@H]1[C@H]2CCCN3CCC[C@@H](CN1C(=O)NCc1ccc(F)cc1)[C@@H]23)NCC1CC1,x,x,x,29%,x,x
CCCCN(C(=O)CCC(=O)Nc1cc(C)on1)C(C(=O)NC1CCCC1)c1cccc(OC)c1 (stereo not drawn),12,-10%,8.2µM*,-2%,u,0%
O=C1/C(=C/c2ccccc2)COc2ccccc21,x,x,x,13%,x,x
NC1=NC(=O)/C(=C\c2cccnc2)S1,-11,7%,u,u,-24%,-1%
CCCCCCCCN1C(=O)[C@H](CC(=O)NCc2ccc(OC)c(OC)c2)C[C@@]2(C(=O)OCC)CCCC=C12,-77*,u,u,u,u,u
COc1cccc(S(=O)(=O)N2CCCCC2c2nc(C3CC3)n[nH]2)c1 (stereo not drawn),x,x,x,38%,x,x
Cc1cc(NC(=O)/C=C/c2cccc(F)c2)n(-c2nc3ccccc3[nH]2)n1,0,-8%,23µM*,-21%,12µM*,-17%
C#CCn1c(=NC(=O)CSCC(=O)N2CCOCC2)sc2ccccc21,-8,-4%,-9%,9%,u,5%
Cc1nn(-c2ccc(F)cc2F)c2c1C(C(=O)c1ccc(C(C)C)cc1)CC(=O)N2 (stereo not drawn),x,x,x,-19%,x,x
O=S(=O)(Nc1nc2ccccc2nc1Nc1ccccc1Br)c1cccs1,x,x,x,-28%,x,x
CC(C)(C)Cc1nnc(NC(=O)Cc2cccs2)s1,27,0%,6%,45µM*,u,0%
CC(C)(C)n1nnnc1C(c1ccc(Cl)cc1)N1CCCc2ccccc21 (stereo not drawn),29,4%,u,-1%,15µM*,10%
COCCN1C(=O)CS(=O)C12CCN(C(=O)c1ccc3cc[nH]c3c1)CC2 (stereo not drawn),x,x,x,26%,x,x
CC(=O)C12CCCCC1CC1[C@@H]3CC(C)C4=CC(=O)CC[C@]4(C)C3CC[C@@]12C (stereo partly drawn),11,19%,u,0%,15µM*,u
Cc1[nH]c(C)c2c(=O)n(Cc3ccc(Cl)cc3)ncc12,-9,-3%,-1%,259%,2%,11%
COc1ccc(Cn2ccc3nc(C)c(C(=O)Nc4ccc(OC)c(OC)c4)cc3c2=O)cc1,x,x,-3%,-3%,2%,x
O=C1NC[C@H](CCCCN2C[C@H](Cc3ccccc3)N(CC3CCCCC3)C(=O)C2=O)N(CCc2ccccc2)C1=O,-51*,23%,-29%,u,u,14%
CCOC(=O)C1C(=O)Oc2ccc3ccccc3c2C1C1CCOC1=O (stereo not drawn),16,-1%,u,12%[57.4 µM],15µM*,3%
CCCc1ncncc1C(=O)N1C[C@@H](C)[C@](O)(C2CC2)C1,x,x,x,39%,x,x
COc1cccc(-n2ccn(Cc3cccc(Cl)c3)c(=O)c2=O)c1,x,x,x,3%,x,x
CCN(CC)S(=O)(=O)c1cccc2cccnc12,0,-2%,-12%,-4%,0%,1%
COc1ccc(C(=O)CCN2CCN(c3ccccc3F)CC2)cc1,0,u,4.6µM*,-9%,3.7µM*,u
O=C(CSc1nc(C2CC2)n(-c2ccccc2)n1)N1CCN(c2ccccc2)CC1,x,x,x,4%,x,x
O=C(NCCc1ccccc1)c1cnc(Cl)c(Cl)c1,-87*,18%,10%,0%,u,22%
SMILES,IL-1B inflam inh,HT1080-NT tox,TDP1 cell CPT,12-LOX inh,DT40 TDP1 no CPT,HT1080 IDH1KD tx
COc1ccc(-c2c(C#N)c(SCc3c(C)noc3C)nc3c2C(=O)CC(C)(C)C3)cc1,66,-5%,-12%,7%,-24%,1%
Cc1ccc(NC(=O)N2CCN(Cc3ccc(Cl)s3)CC2)cc1,x,x,x,6%,x,x
CN(C)CCN(Cc1ccccc1)C(=O)Nc1ccc(C(=O)NCC(F)(F)F)cc1,x,x,x,23%,x,x
CNC(=S)N(Cc1ccc(Cl)cc1)Cc1cccs1,x,-5%,u,59%,16µM*,-17%
COc1ccc(NC(=O)CSc2nc3nc(-c4cccs4)cc(C(F)(F)F)c3c(=O)[nH]2)c(OC)c1,18,-22%,-24%,u,u,-24%
CCOC(=O)c1c(C)sc2c1N(C(C)=O)c1cc(Cl)ccc1S2,-15,-20%,u,-18%,16µM*,-28%
Cc1cc(C)cc(Cn2ncc(Cl)c(Cl)c2=O)c1,-120*,-27%,8.2µM*,-21%,12µM*,16µM*
CNC(=O)Nc1ccc(C)n(CC(=O)N2CCN(c3cccc(Cl)c3)CC2)c1=O,x,x,x,44%,x,x
O=C(c1cccc(N2C(=O)C3CC=CCC3C2=O)c1)N1CCCc2ccccc21 (stereo not drawn),18,6%,u,u,1.5µM*,1%
CC(=O)N1CCC(N2CCC([C@@H]3CNC[C@H]3CO)CC2)CC1,x,x,x,49%,x,x
OCCN1CCN(c2ncnc3c2cnn3-c2cccc(Cl)c2)CC1,x,x,u,-17%,u,x
Cc1cc(C)cc(NC(=O)C2CCCN2S(=O)(=O)c2ccc3c(c2)CCCC(=O)N3)c1 (stereo not drawn),x,x,u,-26%,u,x
CCOc1cc(CN2CCC(C)(c3noc(C4CCOCC4)n3)CC2)ccc1O,x,x,x,33%,x,x
Cc1cccc(C(=O)NC2CC3CCCC(C2)N3S(=O)(=O)c2ccccc2)c1 (stereo not drawn),-56*,-6%,13µM*,-10%,18µM*,-6%
Cc1noc(C)c1COc1ccccc1C(=O)N(C)Cc1ccc(C(C)(C)C)cc1,54,-24%,7.3µM*,u,6.5µM*,u
O=C(CSC1=NS(=O)(=O)c2ccccc2N1)NCCc1ccccc1,10,3%,13%,-14%,0%,6%
CN(CCCC1CCCC1)C(=O)c1cc(COc2ccc(F)cc2F)on1,-51*,6%,u,i,u,2%
CCOc1ccc(NC(=O)c2ccc3c(SCC(=O)O)c4c(nc3c2)CCCC4)cc1,-17,15%,-4%,-14%,4%,17%
COCCNc1ncccc1-c1noc([C@@H]2CCCN2Cc2ccccn2)n1,x,x,x,61%[176 µM],x,x
CC1(Cc2ccc(C(F)(F)F)o2)C(=O)Nc2ccc(-c3cccc(C(F)(F)F)c3)cc21 (stereo not drawn),-9,u,15µM*,u,12µM*,u
O=C(CCNc1ccc(F)cc1)c1cccc([N+](=O)[O-])c1,-16,u,16µM*,0%,23µM*,u
O=C(NC1CCCc2ccccc21)c1ccc2ncsc2c1 (stereo not drawn),x,x,x,-23%,x,x
